# TDP1 cell noCPT – qHTS for Inhibitors of human tyrosyl-DNA phosphodiesterase 1 (TDP1): qHTS in cells in absence of CPT. DT40 Tdp1-/- hTDP1 cells, no CPT, ATP luminescence, 48 h. Potency, µM (series often up to 46.2 µM), without a hit: at the highest dose activity change, negative = growth inhibition, actives largely listed as inhibitors. hit rate 15% among 420,000. AID 686978, 2013; note: potency is the fitted concentration of half-maximal effect; % is set by controls: 0 for no effect and ±100 for the full control effect; nearly all actives have a fitted effect of over 55% in size
#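 Compound effects on proliferation are scored in DT40 Tdp1-/-;hTDP1 cells in the absence of CPT. ATP levels (CellTiter-Glo luminescence) are recorded after a ≥48 hr, 37 °C incubation.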
# DT40 TDP1 CPT – growth inhibition of DT40 Tdp1-/-;hTDP1 cells with camptothecin (screen for TDP1 inhibitors). chicken DT40 Tdp1-/-;hTDP1 cells + 20 nM CPT, ATP luminescence, 48 h. AID 686979. Potency, µM (doses to about 46.2 µM), for the others: at the top dose activity change, negative = growth inhibition, usual class: inhibitors. hit rate 12% among 420,000; note: potency is the fitted concentration of half-maximal effect; % is set by controls: 0 for no effect and ±100 for the full control effect; nearly all actives have a fitted effect of over 55% in size
#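 Chicken DT40 Tdp1-/- cells stably complemented with human TDP1 were seeded at 400 cells/well in medium containing 20 nM camptothecin, exposed to pin-transferred compounds, and grown at 37 °C for at least 48 hr. Viability was read as ATP luminescence.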
# IL-1B inflam inh – blocks inflammasome-driven IL-1 beta release | THP-1 LPS/ATP IL-1B secretion, AlphaLISA, 16 h; stronger effect = lower value | activity change, % at 57.5 µM | hit rate 4.7% among 360,000 | AID 743279; in the data active = activity change below about -50%; inconclusive = mostly about -30% to -49%; note: % is set by controls: 0 for no effect and ±100 for the full control effect
#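 Secreted IL-1B measured by AlphaLISA bead assay after 16 h compound exposure of THP-1 cells; compounds (final up to 57.5 uM) added 1 h before LPS (250 ng/mL) and ATP (1.25 mM) stimulation; lower signal means less secretion.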
# ASM inhibitor – inhibitors of human secretory acid sphingomyelinase; AID 504937; P17405; placental ASM, HMU-PC fluorogenic substrate, 60 min; hit rate 0.006% among 340,000; Potency, µM (series often up to 57.5 µM), for the others: at the top dose activity change, negative = inhibition, hits mostly inhibitors; note: potency is the fitted concentration of half-maximal effect
# Target sequence (P17405 47-631 limits assumed): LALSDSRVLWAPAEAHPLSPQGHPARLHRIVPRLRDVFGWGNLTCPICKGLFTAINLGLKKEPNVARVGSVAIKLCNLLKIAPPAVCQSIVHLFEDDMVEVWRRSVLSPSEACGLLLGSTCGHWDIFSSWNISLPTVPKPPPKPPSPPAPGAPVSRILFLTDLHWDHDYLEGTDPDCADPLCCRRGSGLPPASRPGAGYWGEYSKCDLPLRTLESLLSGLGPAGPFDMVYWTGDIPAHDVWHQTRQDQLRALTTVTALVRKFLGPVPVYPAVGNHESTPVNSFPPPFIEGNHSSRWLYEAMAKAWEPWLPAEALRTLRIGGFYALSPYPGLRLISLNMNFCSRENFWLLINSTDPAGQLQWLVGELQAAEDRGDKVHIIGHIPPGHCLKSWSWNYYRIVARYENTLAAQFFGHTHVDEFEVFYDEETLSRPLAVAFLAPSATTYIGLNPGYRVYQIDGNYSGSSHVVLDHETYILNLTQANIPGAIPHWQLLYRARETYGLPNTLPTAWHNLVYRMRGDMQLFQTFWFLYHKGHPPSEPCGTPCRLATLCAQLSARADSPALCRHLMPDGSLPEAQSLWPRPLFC
#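 HMU-PC0 cleavage (9 uM final) by human placental ASM, 60 min at 37 °C following 10 min compound exposure at RT; stopped at pH 10, fluorescence Ex 386/Em 447 nm.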
# HepG2 tox – HepG2 cytotoxicity, counter-screen for TGF-b inhibitors. HepG2 CAGA-GFP viability, ATP luminescence, 18 h. Potency, µM (doses to about 46.1 µM), for the others: at the top dose activity change, negative = cytotoxicity, most hits filed as cytotoxic. hit rate 0.76% among 410,000. AID 588856; note: potency is the fitted concentration of half-maximal effect
#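 HepG2 CAGA-GFP cells (1000/well, DMEM with 1% FBS) received compound, then TGF-beta at 500 pg/mL final, and were incubated 18 hours at 37 degrees C. Viability was read by CellTiter-Glo luminescence. Media-only wells were set as complete cell-killing and DMSO as no toxicity.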
# TGFb inhibitor – TGF-b pathway inhibition | Potency, µM (series often up to 46.1 µM), inactives show top-dose activity, negative = inhibition, hits mostly inhibitors | hit rate 1.2% among 410,000 | AID 588855 | HepG2 CAGA-GFP TGF-b/SMAD3 reporter, GFP fluorescence, 18 h; TGF-beta stimulated, 500 pg/mL final; note: potency is the fitted concentration of half-maximal effect; % is set by controls: 0 for no effect and ±100 for the full control effect; nearly all actives have a fitted effect of over 65% in size
#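 HEPG2 CAGA-GFP reporter cells (1000/well, DMEM with 1% FBS) received compounds, then recombinant TGF-beta at 500 pg/mL final for 18 hours at 37 degrees C. Per-cell GFP summed per well was normalised to unstimulated and stimulated DMSO controls before curve fitting.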
# Active calls of the source: *; ? = inconclusive; / = no result shown. This is a sample that favours compounds with a hit; in the whole collection about 19% have one here. Unless noted, calls come from the whole dose curve; as a rule, active = well fitted curve in the direction sought with a large enough effect; inconclusive = small, poorly fitted or top-dose-only effect, or another doubt; inactive = no such curve, though single readings can be large; an effect the other way counts as inactive or inconclusive.
SMILES,TDP1 cell noCPT,DT40 TDP1 CPT,IL-1B inflam inh,ASM inhibitor,HepG2 tox,TGFb inhibitor
CCCCOc1ccc(CONS(=O)(=O)c2ccc(NC(C)=O)cc2)cc1Cl,15µM*,13µM*,-103*,?,-31%,?
CCOc1ccc(N(Cc2cc3cc(OC)ccc3[nH]c2=O)C(=O)C2CCCO2)cc1 (stereo unspecified),18µM*,?,-11,27%,66%,3%
CC(C)c1ccc2occ(CC(=O)N(Cc3ccc(F)cc3)C3CCS(=O)(=O)C3)c2c1 (stereo unspecified),?,18µM*,/,/,-23%,?
Cc1cccc(C)c1NC(=O)C1CCCN(S(=O)(=O)c2c(C)noc2/C=C/N(C)C)C1 (stereo unspecified),?,16µM*,/,/,-3%,-10%
Cc1ccc(Cl)cc1Nc1nn2c(=O)c3ccc(C(=O)NC4CCC(C)CC4)cc3nc2s1 (stereo unspecified),?,-27%,/,/,-14%,-8%
O=C(Cc1ccccc1)NCCSC1CCCCC1,?,-1%,32,0%,-6%,-10%
CN(C)c1ncc2ncc(=O)n(Cc3ccc(F)cc3)c2n1,21µM*,10µM*,/,/,/,/
COc1ccc(-c2cc(C(F)(F)F)nc(SCC(=O)NCc3ccc(F)cc3)n2)cc1,?,?,/,/,-3%,-6%
CC1CCCN(C(=O)c2cc3c(-c4ccc(Cl)cc4)nn(C)c3s2)C1 (stereo unspecified),?,?,0,-19%,3%,9%
O=C(NNS(=O)(=O)c1ccccc1[N+](=O)[O-])c1ccc(O)cc1,3%,3%,35,-1%,-3%,?
Cc1cnc(NC(=O)c2cc(-c3ccccc3)nn2-c2ccccc2)s1,-21%,-2%,-2,2%,1%,1%
CC(C)c1nnc(NC(=O)CCC(=O)NCc2ccc(F)cc2)s1,?,?,30,4%,1%,-9%
Cc1cc(CNC(=O)c2cc(COc3ccc(F)c(F)c3)on2)nn1C,?,15µM*,7,2%,-10%,-4%
N#C/C(=C(/O)COC(=O)CCC1CCCCC1)c1nc2ccccc2[nH]1,4.1µM*,5.2µM*,-85*,1%,-8%,0%
CC(=O)c1ccc(Nc2ncnc3ccc(Br)cc23)cc1,?,-22%,-3,/,0%,20%
O=C(C1CC1)N1CCc2cc(S(=O)(=O)N(CCO)Cc3ccccc3)ccc21,23µM*,?,-8,2%,-1%,-17%
COC(=O)c1c(-c2cc(C)ccc2C)csc1NC(=O)C1CC=CCC1C(=O)O (stereo unspecified),-6%,2%,37,-3%,-3%,-4%
Cc1ccc(-n2cc(-c3ccccc3)c3c(N4CCOCC4)ncnc32)cc1,?,-29%,?,-5%,-2%,9%
Cc1ccc(S(=O)(=O)NCCC(=O)Nc2cc(S(=O)(=O)N(C)C)ccc2C)cc1C,16µM*,-17%,25,0%,-14%,21%
COc1ccc(C2C=C(c3ccccc3)Nc3nc(NC(=O)/C=C/c4ccc(F)cc4)nn32)cc1 (stereo unspecified),21µM*,21µM*,/,/,-2%,1%
CC(=O)Nc1ccc(S(=O)(=O)NCCOc2ccc(Cl)cc2C)cc1,13µM*,23µM*,-17,-9%,-12%,-14%
c1ccc(-c2ccc(C3=Nn4c(nnc4-c4cc(-c5ccccc5)n[nH]4)SC3)cc2)cc1,?,?,62,?,-41%,?
COc1cccc(C2CC(=O)N3CN(c4ccccc4F)CSC3=C2C#N)c1 (stereo unspecified),?,?,7,-4%,-1%,-19%
CCOC(=O)c1cc(-c2cccc(O)c2)oc1C,?,?,24,/,/,/
Cc1ccc(NC(=O)c2cc(S(=O)(=O)NCCc3ccccc3)ccc2F)cc1Cl,?,?,-88*,?,-57%,-1%
Cc1ccc(CCNC(=O)c2cc3sccc3n2Cc2ccc(F)cc2)cc1,?,-20%,/,/,-11%,-4%
Nc1ccc2nc3c(=O)n(CCc4ccccc4)c(=O)[nH]c3nc2c1,?,-8%,/,-7%,-17%,104%

# High-throughput results from PubChem BioAssay.
